About 7,900 targets were measured; listed, in parts, are those with a hit and a random draw of the rest. About 0.6% of all pairs of compound and target were hits.
biological target: AAGAB (UniProt Q6PD74); assay: log2 fold change, soluble protein after heating vs DMSO (PISA); higher = thermal stabilisation; K562 cells, 10 uM, 30 min; active = over 0.2 and 3.5 SD of the protein, either way, in both replicates (recomputed)
Outline: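 Soluble protein was quantified by TMTpro 16plex LC-MS/MS after channel sums were equalised. It was obtained as the supernatant after 21,000xg for 90 min from pooled aliquots of K562 cells (2×10^6 cells/mL, 10 μM compound, 30 min) heated for 3 min across 48°C-58°C and extracted in PBS with 0.5% NP-40 at 4°C. Thermal stability values are relative to control samples and come from duplicates. They are given as log2 fold changes.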

Sequence of AAGAB (Q6PD74 whole entry, looked up): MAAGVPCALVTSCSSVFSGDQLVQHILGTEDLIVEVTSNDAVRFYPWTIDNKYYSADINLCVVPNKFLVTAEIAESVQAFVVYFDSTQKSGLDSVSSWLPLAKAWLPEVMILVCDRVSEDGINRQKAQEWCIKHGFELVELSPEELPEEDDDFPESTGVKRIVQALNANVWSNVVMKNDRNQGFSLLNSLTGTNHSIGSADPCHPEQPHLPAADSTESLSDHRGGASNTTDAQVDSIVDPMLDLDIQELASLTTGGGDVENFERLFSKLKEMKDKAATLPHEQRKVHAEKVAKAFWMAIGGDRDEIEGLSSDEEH

log2 fold change, inactive:
CS(=O)(=O)N1CCN(Cc2cc3nc(-c4cccc5[nH]ncc45)nc(N4CCOCC4)c3s2)CC1 [pictilisib] 0.039
O=C(CCCCCCNC(=O)c1cnc(N(c2ccccc2)c2ccccc2Cl)nc1)NO [citarinostat] 0.024
COc1cc(Nc2ncc3c(n2)-c2ccc(Cl)cc2C(c2c(F)cccc2OC)=NC3)ccc1C(=O)O [alisertib] 0.062
Cc1ccc(-n2nc(C(C)(C)C)cc2NC(=O)Nc2ccc(OCCN3CCOCC3)c3ccccc23)cc1 [doramapimod] 0.017
O=C(Nc1cccc(Nc2ncc(Br)c(NCCc3cnc[nH]3)n2)c1)N1CCCC1 0.067
O=C(O)c1ccc2c(c1)nc(Nc1cccc(Cl)c1)c1ccncc12 [silmitasertib] 0.071
C[C@@H](Oc1cc(-c2cnn(C3CCNCC3)c2)cnc1N)c1c(Cl)ccc(F)c1Cl [crizotinib] -0.134
COC(=O)[C@H](CCSC)NC(=O)c1ccc(NC[C@@H](N)CS)cc1-c1ccccc1 -0.029
CC(C)c1cnn2c(NCc3ccccc3)cc(NCCCCCCN)nc12 -0.099
CN1CC[C@H](c2c(O)cc(O)c3c(=O)cc(-c4ccccc4Cl)oc23)[C@H](O)C1 [alvocidib] 0.008
CN1CCN(c2nc(C3=C(c4c[nH]c5ccccc45)C(=O)NC3=O)c3ccccc3n2)CC1 [sotrastaurin] 0.007
CN1CCc2c(c3ccccc3n2Cc2ccc(C(=O)NO)cc2)C1 [Tubastatin A] 0.016
CCCCN(Cc1ccc(C(=O)NO)cc1)C(=O)Nc1ccccc1 [Nexturastat A] 0.109
Cc1cc(Nc2cc(N3CCN(C)CC3)nc(Sc3ccc(NC(=O)C4CC4)cc3)n2)n[nH]1 [tozasertib] 0.029
Cc1cc(Nc2cc(CN3CCOCC3)c3nc(C)c(Cc4ccc(Cl)cc4F)n3n2)n[nH]1 [gandotinib] -0.026
CC[C@@H]1C(=O)N(C)c2cnc(Nc3ccc(C(=O)NC4CCN(C)CC4)cc3OC)nc2N1C1CCCC1 -0.106
CC(=O)c1cnc2ccc(-c3cc(Cl)c(O)c(Cl)c3)nc2c1N[C@H]1CC[C@H](CN(C)C)CC1 0.077
Cc1ccc(NC(=O)c2cccc(N(C)C)c2)cc1NC(=O)c1ccc(O)cc1 -0.063
CN(CCOc1ccc(C[C@@H]2SC(=O)NC2=O)cc1)c1ccccn1 (racemic) [rosiglitazone] 0.029
C#Cc1cccc(Nc2ncnc3cc(OCCOC)c(OCCOC)cc23)c1 [erlotinib] 0.251
COc1cc(C(=O)O)ccc1NC(=O)[C@@H]1N[C@@H](CC(C)(C)C)[C@](C#N)(c2ccc(Cl)cc2F)[C@H]1c1cccc(Cl)c1F [idasanutlin] -0.053
CCCS(=O)(=O)Nc1ccc(F)c(C(=O)c2c[nH]c3ncc(-c4ccc(Cl)cc4)cc23)c1F [vemurafenib] -0.012
CC(C)(O)CC(=O)NCCn1ccc2ncnc(Nc3ccc(Oc4cccc(C(F)(F)F)c4)c(Cl)c3)c21 -0.146
CCn1cc(-c2ccnc3[nH]c(-c4cccc(CN(C)C)c4)cc23)c(-c2ccc(NC(=O)N(C)C)cc2)n1 -0.018
CN(C)CC(=O)Nc1ccc2[nH]c(=O)c3ccccc3c2c1 0.021
Cc1cc(SCc2sc(-c3ccc(C(F)(F)F)cc3)nc2C)ccc1OCC(=O)O 0.051
CN1CCC(CNc2ccc3ncc(-c4cccc(OC(F)(F)F)c4)n3n2)CC1 -0.228
NC(=O)c1ccc2nc(-c3ccc(Oc4ccc(Cl)cc4)cc3)[nH]c2c1 -0.068
CC(C)(C)Cn1c(N)nc2ccc(-c3[nH]c(C(C)(C)C)nc3-c3ccc(F)cc3)nc21 [ralimetinib] 0.065
CC[C@H](C)n1cc(C)c2c(C(=O)NCc3c(C)cc(C)[nH]c3=O)cc(-c3ccc(N4CCNCC4)nc3)cc21 0.058
